Screening results deposited in PubChem by Broad Institute.
STK33 kin inh – STK33 kinase inhibitors, primary screen, biochemical, luminescence, ADP-Glo, MBP substrate | inhibition, % at 12.5 µM | hit rate 0.44% among 27,000 | AID 2322, 2010; in the data active = inhibition above about 20%
Target sequence (Q9BYT3 whole entry, looked up): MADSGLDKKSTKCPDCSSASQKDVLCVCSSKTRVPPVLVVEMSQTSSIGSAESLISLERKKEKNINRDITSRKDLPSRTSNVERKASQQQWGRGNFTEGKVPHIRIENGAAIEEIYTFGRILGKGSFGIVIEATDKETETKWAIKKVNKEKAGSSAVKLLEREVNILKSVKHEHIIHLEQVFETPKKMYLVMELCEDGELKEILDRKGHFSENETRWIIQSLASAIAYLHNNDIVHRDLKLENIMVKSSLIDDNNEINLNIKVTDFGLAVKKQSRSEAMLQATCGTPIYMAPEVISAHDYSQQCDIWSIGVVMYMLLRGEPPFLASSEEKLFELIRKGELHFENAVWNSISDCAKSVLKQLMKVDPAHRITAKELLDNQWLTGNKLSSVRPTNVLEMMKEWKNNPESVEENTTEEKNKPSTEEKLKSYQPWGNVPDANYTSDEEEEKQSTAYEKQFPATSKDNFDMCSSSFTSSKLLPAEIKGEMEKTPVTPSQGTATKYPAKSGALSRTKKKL
NOMO-1 viab – NOMO-1 AML cell viability reduction, primary screen, STK33 inhibitor project, CellTiter-Glo luminescence; hit rate 7.5% among 37,000; NOMO-1 AML viability, 72 h; inhibition, % (no concentration beside the values); AID 2330, 2010; in the data active = inhibition above about 80%
PD-1 reverse act – activators reversing PD-1 mediated T-cell inhibition, primary screen, luminescence, primary human CD4 T cells, PD-L1 beads; CellTiter-Glo 96 h; activation, % (test concentration not listed); 29,000 tested, under 10 active; AID 2316, 2010; call rule not given here;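 also: 0% = median vehicle wells and 100% = positive control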
Numbers without * were called inactive; . = no result given. The full list was thinned out, with hits kept by preference.

SMILES	STK33 kin inh	NOMO-1 viab	PD-1 reverse act
O=C(NCc1cccnc1)c1cnn2c1NC(c1ccccc1)CC2C(F)(F)F (stereo unspecified)	-1	13	0
O=C1NC(=S)N(S(=O)(=O)c2cccc3cccnc23)C1Cc1ccccc1 (stereo unspecified)	1	-6	-1
C[C@@H]1CN([C@H](C)CO)C(=O)Cc2cc(NC(=O)Nc3ccc(C(F)(F)F)cc3)ccc2O[C@@H]1CN(C)Cc1ccc(Oc2ccccc2)cc1	-3	115*	-10
COc1ccc(NC(=O)Nc2ccc3c(c2)CC(=O)N([C@@H](C)CO)C[C@H](C)[C@@H](CN(C)Cc2ccc(C(=O)Nc4ccccc4N)cc2)O3)cc1	.	23	-2
CCOc1c(CNCc2ccccn2)cccc1OC	-6	0	0
CCOc1ccccc1-c1nc(SCC(=O)N2c3ccccc3Sc3ccccc32)n[nH]1	0	.	.
C[C@H](CO)N1C[C@H](C)[C@H](CN(C)Cc2ccc(Cl)c(Cl)c2)Oc2ccc(NC(=O)Nc3ccccc3)cc2CC1=O	-4	116*	-1
COCCOC(=O)N1C(=O)[C@@]2(c3cc(C#CCC(C(=O)OC)C(=O)OC)ccc31)[C@H](c1ccccc1OCCO)N1[C@H](c3ccccc3)[C@H](c3ccccc3)OC(=O)[C@H]1[C@@H]2C(N)=O	8	.	.
C[C@H](CO)N1C[C@H](C)[C@H](CN(C)Cc2ccccc2)Oc2ccc(NC(=O)Nc3ccc(F)cc3)cc2CC1=O	1	28	-3
COc1ccccc1-c1cc(C(F)(F)F)nc(S(=O)(=O)CCCC(=O)N2CCOCC2)n1	0	136*	-16
C[C@H]1CN([C@@H](C)CO)C(=O)Cc2cc(NC(=O)Nc3ccc(C(F)(F)F)cc3)ccc2O[C@@H]1CN(C)C	-2	18	2
C[C@@H]1CN([C@H](C)CO)C(=O)Cc2cc(NC(=O)CCC(F)(F)F)ccc2O[C@@H]1CN(C)Cc1ccc(Oc2ccccc2)cc1	-3	84*	-6
COc1ccccc1-n1c(CN2C(=O)c3ccccc3C2=O)nc2ccccc2c1=O	2	.	.
C[C@@H]1CN([C@@H](C)CO)C(=O)c2cc(NC(=O)Nc3cccc4ccccc34)ccc2O[C@@H]1CN(C)Cc1ccccc1	1	34	1
CC(=O)O[C@@H]1CC2C(C)(C)CCC[C@]2(C)C2CC[C@]3(C)C(=CC(=O)O[C@H]3c3ccoc3)[C@@]21C (stereo partly specified)	3	99*	.
C[C@@H]1CN([C@@H](C)CO)C(=O)c2cccc(NC(=O)CCCCCC(=O)Nc3ccccc3N)c2O[C@H]1CN(C)S(=O)(=O)c1ccc(F)cc1	.	29	1
COCCSc1nnc(NC(=O)c2sc3ccccc3c2Cl)s1	-1	3	1
COC(=O)c1c(-c2ccccc2)csc1NC(=O)c1cc(-c2cccnc2)nc2ccccc12	2	104*	.
C[C@H]1CN([C@@H](C)CO)C(=O)c2cc(NC(=O)Nc3ccc(F)cc3)ccc2O[C@@H]1CN(C)S(=O)(=O)c1cccs1	5	25	-2
CC1(C)CC[C@]2(C(=O)O[C@@H]3O[C@H](CO)[C@@H](O)[C@H](O)[C@H]3O)CC[C@]3(C)C(=CCC4[C@@]5(C)C[C@@H](O)[C@H](O)[C@@](C)(CO)C5CC[C@]43C)C2C1 (stereo partly specified)	3	31	1
C[C@H](CO)N1C[C@H](C)[C@H](CN(C)Cc2ccc(C(=O)Nc3ccccc3N)cc2)Oc2ccc(N(C)C)cc2CC1=O	.	141*	-2
C[C@@H]1CN([C@H](C)CO)C(=O)c2cccc(NC(=O)Nc3ccc4c(c3)OCO4)c2O[C@@H]1CN(C)Cc1ccc(-c2ccccc2)cc1	.	94*	-2
CSc1ccc(/C=N/n2nnnc2Nc2ccccc2)cc1	.	95*	-2
O=C(OCc1cccc(C(=O)c2ccccc2)c1)c1ccc(-c2nnc(-c3ccccc3)o2)cc1	-1	5	.
CCOC(=O)Nc1cccc(NC(=O)CC2c3ccccc3Oc3ccccc32)c1	2	72	0
SMILES	STK33 kin inh	NOMO-1 viab	PD-1 reverse act
C[C@H](CO)N1C[C@H](C)[C@H](CN(C)Cc2ccc3c(c2)OCO3)Oc2ccc(NC(=O)Nc3ccc(C(F)(F)F)cc3)cc2C1=O	-1	99*	0
c1ccc(CN2CCN(Cc3ccccc3)C2c2ccco2)cc1	.	1	-1
O=C(Nc1ccccc1)Nc1ccccc1	0	36	-2
O=S(=O)(CCSc1nccc(-c2ccc(Cl)cc2)n1)c1ccc(Cl)cc1	.	18	0
C[C@H](CO)N1C[C@H](C)[C@@H](CN(C)C(=O)Nc2ccc(C(F)(F)F)cc2)Oc2c(NC(=O)c3ccc(-c4nccs4)cc3)cccc2C1=O	.	23	-1
Cc1ccc(S(=O)(=O)N(C)C[C@H]2Oc3c(NC(=O)Nc4ccc(C(F)(F)F)cc4)cccc3C(=O)N([C@@H](C)CO)C[C@H]2C)cc1	.	119*	-7
O=C(C1CC1(c1ccccc1)c1ccccc1)N1CCCCC1 (stereo unspecified)	.	22	-1
Cc1cccc(OCC(=O)Nc2cccc(-c3nc4ccccc4s3)c2)c1C	2	-5	1
